Laboratory results from PubChem BioAssay (NCI).
Values joined by “and” are separate entries in the source; they are usually repeats but may differ in a detail not shown here. Equal entries are not always repeated. Compounds without any hit were thinned out: in the full panel of roughly 83,000, 20% have a hit.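 A percent growth of 40 corresponds to 60% growth inhibition; 0 means no net growth; -100 means all cells died. Active threshold: below 10.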 Active and inactive are the calls of the source.

Experiments:
Assay in all cases: NCI-60 one-dose screen, 48 h (100 = growth as untreated, 0 = no growth, -100 = all killed)
Details in all cases: 10 µM unless noted
HCT-15 colon = system: HCT-15 colon
HT29 colon = system: HT29 colon
SNB-75 CNS = system: SNB-75 CNS
SNB-19 CNS = system: SNB-19 CNS
U251 CNS = system: U251 CNS
PC-3 prostate = system: PC-3 prostate
SK-MEL-5 melanoma = system: SK-MEL-5 melanoma
UACC-62 melanoma = system: UACC-62 melanoma
LOX IMVI melanoma = system: LOX IMVI melanoma
SK-MEL-28 melanoma = system: SK-MEL-28 melanoma

Measured: growth

O=C(NCc1cccnc1)/C(=C\c1ccc(Br)cc1)S(=O)(=O)c1ccccc1
active: HCT-15 colon -33.2% | HT29 colon -72.2% | SNB-75 CNS 9.38% | SNB-19 CNS -2.37% | U251 CNS -87.1% | PC-3 prostate -0.986% | SK-MEL-5 melanoma -17.9% | UACC-62 melanoma -31.3% | LOX IMVI melanoma -89.5% | SK-MEL-28 melanoma -39.3%

OCc1cc(CN2CCCCC2)c(O)c2ncccc12
inactive: HCT-15 colon 20% | HT29 colon 41.6% | SNB-75 CNS 81.1% | SNB-19 CNS 57.3% | U251 CNS 40.5% | PC-3 prostate 46.9% | SK-MEL-5 melanoma 74.2% | UACC-62 melanoma 55.3% | LOX IMVI melanoma 37.3% | SK-MEL-28 melanoma 60.7%

O=C1C(c2c[nH]c3ccccc23)=C(c2coc3cc(Br)ccc23)C(=O)N1O
inactive: HCT-15 colon 97.2% | HT29 colon 103% | SNB-75 CNS 65.4% | SNB-19 CNS 103% | U251 CNS 101% | PC-3 prostate 89.6% | SK-MEL-5 melanoma 97.2% | UACC-62 melanoma 84.7% | LOX IMVI melanoma 62.2% | SK-MEL-28 melanoma 111%

COC1=CC(=O)C(OC)=C(O)C1=O
inactive: HCT-15 colon 97.7% | HT29 colon 106% | SNB-75 CNS 77% | SNB-19 CNS 101% | U251 CNS 101% | PC-3 prostate 97.2% | SK-MEL-5 melanoma 97.8% | UACC-62 melanoma 96.1% | LOX IMVI melanoma 99.6% | SK-MEL-28 melanoma 102%

BrC1=C(Br)C(Br)(Br)C(Br)=C1Br
inactive: HCT-15 colon 60.8% | HT29 colon 63.9% | SNB-75 CNS 72.7% | SNB-19 CNS 92.3% | U251 CNS 91.9% | PC-3 prostate 84.6% | SK-MEL-5 melanoma 102% | UACC-62 melanoma 71% | LOX IMVI melanoma 45.5% | SK-MEL-28 melanoma 93%

COc1ccc(/C=N/C2=C(C#N)C(c3ccccc3)c3c(ccc4ccccc34)O2)cc1 (stereo not given)
inactive: HCT-15 colon 22.5% | SNB-19 CNS 22.9% | U251 CNS 24.1% | PC-3 prostate 23.3% | SK-MEL-5 melanoma 20.8% | UACC-62 melanoma 37.3% | LOX IMVI melanoma 28.5% | SK-MEL-28 melanoma 64.7%
active: HT29 colon 5.31% | SNB-75 CNS -39.4%

CCCCCCCCCCCCCCCCCCOc1cccc(CC(=O)OCC[N+](CC)(CC)CC)c1
inactive: HCT-15 colon 81.3% | HT29 colon 64.5% | SNB-75 CNS 61.9% | SNB-19 CNS 38.3% | U251 CNS 37.6% | PC-3 prostate 55.4% | SK-MEL-5 melanoma 29.8% | UACC-62 melanoma 63% | LOX IMVI melanoma 56.5% | SK-MEL-28 melanoma 92.8%

N=C(N)c1ccc(-c2ccc(-c3ccc(F)cc3)s2)nc1
active: HT29 colon 8.67%
inactive: HCT-15 colon 10.4% | SNB-75 CNS 100% | SNB-19 CNS 80.1% | U251 CNS 22.3% | PC-3 prostate 65.3% | SK-MEL-5 melanoma 77% | UACC-62 melanoma 95.9% | LOX IMVI melanoma 18.6% | SK-MEL-28 melanoma 102%

CCc1c2c(nc3ccc(OCc4ccc(B5OC(C)(C)C(C)(C)O5)cc4)cc13)-c1cc3c(c(=O)n1C2)COC(=O)[C@]3(O)CC
active: SNB-75 CNS 5.99% | SNB-19 CNS 8.91% | U251 CNS -8.07% | SK-MEL-5 melanoma -54.8% | UACC-62 melanoma -40.7% | LOX IMVI melanoma -55.2%
inactive: HCT-15 colon 32.9% | HT29 colon 10.2% | PC-3 prostate 26.9% | SK-MEL-28 melanoma 32.8%

C/C(=C(\c1ccc(OCCN2CCOCC2)cc1)c1ccc(OC(=O)C2CCCCC2)cc1)c1ccc(Cl)cc1
inactive: HCT-15 colon 97.7% | HT29 colon 76.3% | SNB-75 CNS 109% | SNB-19 CNS 100% | U251 CNS 99.5% | PC-3 prostate 68.2% | SK-MEL-5 melanoma 91.6% | UACC-62 melanoma 87.9% | LOX IMVI melanoma 102% | SK-MEL-28 melanoma 99.1%

C/C=C(/C)C(=O)O[C@@H]1CC(C)(C)CC2C34OC(=O)[C@@]21CC[C@@]3(C)[C@]1(C)CCC2C(C)(C)C(=O)CC[C@]2(C)C1C[C@@H]4Cl (stereo not given in full)
inactive: HCT-15 colon 99.3% | HT29 colon 98% | SNB-75 CNS 76% | SNB-19 CNS 92% | U251 CNS 92.1% | PC-3 prostate 80.4% | SK-MEL-5 melanoma 98.4% | UACC-62 melanoma 85.3% | LOX IMVI melanoma 94.1% | SK-MEL-28 melanoma 102%

CCCO/N=C/c1ccccn1
inactive: HCT-15 colon 106% and 103% | HT29 colon 96.8% and 93.4% | SNB-75 CNS 85.2% and 85.5% | SNB-19 CNS 97.8% and 105% | U251 CNS 103% and 101% | PC-3 prostate 117% and 96.1% | SK-MEL-5 melanoma 104% and 108% | UACC-62 melanoma 99.2% and 108% | LOX IMVI melanoma 108% and 98.5% | SK-MEL-28 melanoma 107% and 99.4%

CCCCCCCC/C=C\CCCCCCCCOc1ccccc1CC(=O)NCC[N+]1(C)CCOCC1
inactive: HCT-15 colon 92.5% | HT29 colon 44.9% | SNB-75 CNS 47.7% | SNB-19 CNS 32.8% | U251 CNS 12.3% | PC-3 prostate 21.7% | SK-MEL-5 melanoma 89.3% | UACC-62 melanoma 68% | LOX IMVI melanoma 71.8% | SK-MEL-28 melanoma 93.8%

COc1ccc(Oc2nc(Nc3ccc(N4CCOCC4)cc3)ncc2NC(=O)c2cc(OC)cc(OC)c2)cc1
inactive: HCT-15 colon 67.7% | HT29 colon 72% | SNB-75 CNS 79.1% | SNB-19 CNS 87.4% | U251 CNS 82.7% | PC-3 prostate 67.5% | SK-MEL-5 melanoma 77.2% | UACC-62 melanoma 87.8% | LOX IMVI melanoma 84.7% | SK-MEL-28 melanoma 100%

COC(=O)c1[nH]nc(OC)c1C1(C(C#N)c2nc3ccccc3s2)CCCc2ccccc21 (stereo not given)
inactive: HCT-15 colon 102% | HT29 colon 95.8% | SNB-75 CNS 86.4% | SNB-19 CNS 96.7% | U251 CNS 96.5% | PC-3 prostate 79.5% | SK-MEL-5 melanoma 97.8% | UACC-62 melanoma 79.6% | LOX IMVI melanoma 95% | SK-MEL-28 melanoma 78.9%

Cc1nc2sc(C(=O)Nc3cccc(Cl)c3C)c(N)c2cc1C(O)c1ccccc1 (stereo not given)
active: U251 CNS 9.59% | SK-MEL-5 melanoma -37.5%
inactive: HCT-15 colon 12.3% | HT29 colon 11.8% | SNB-75 CNS 59.3% | SNB-19 CNS 34.7% | PC-3 prostate 19.6% | UACC-62 melanoma 21.4% | LOX IMVI melanoma 20.5% | SK-MEL-28 melanoma 53.9%

CCCCSc1ccc2nc(-c3ccc(OCCCN=C(N)N)cc3)cn2c1
inactive: HCT-15 colon 92.7% | HT29 colon 53% | SNB-75 CNS 22.5% | SNB-19 CNS 24.5% | U251 CNS 13.1% | PC-3 prostate 54% | SK-MEL-5 melanoma 52.8% | UACC-62 melanoma 52% | LOX IMVI melanoma 61.3% | SK-MEL-28 melanoma 38.3%

CCN1C(=O)N(c2ccccc2)C2NC(=S)N(/N=C/C=C/c3ccccc3)C21 (stereo not given)
inactive: HCT-15 colon 12.6% | SNB-75 CNS 35.5% | SNB-19 CNS 22.6% | U251 CNS 13.9% | PC-3 prostate 14% | UACC-62 melanoma 20% | LOX IMVI melanoma 14.8% | SK-MEL-28 melanoma 60.1%
active: HT29 colon 4.84% | SK-MEL-5 melanoma 3.14%

COc1ccc(C(c2cc(OC)c(OC)c(OC)c2)n2ccnc2)cc1O (stereo not given)
inactive: SNB-75 CNS 56.7% | SNB-19 CNS 30.5% | U251 CNS 15.5% | PC-3 prostate 20.7% | UACC-62 melanoma 36.5% | LOX IMVI melanoma 25.7% | SK-MEL-28 melanoma 62.9%
active: HCT-15 colon 7.7% | HT29 colon 5.94% | SK-MEL-5 melanoma -12.9%

CN(C)CC1(C)Cc2ccsc2C1O (stereo not given)
inactive: HCT-15 colon 108% and 105% | HT29 colon 104% and 99.1% | SNB-75 CNS 110% and 101% | SNB-19 CNS 108% and 106% | U251 CNS 112% and 103% | PC-3 prostate 98.2% and 100% | SK-MEL-5 melanoma 110% and 107% | UACC-62 melanoma 109% and 112% | LOX IMVI melanoma 97.3% and 102% | SK-MEL-28 melanoma 120% and 126%

Nc1ncnc2c1C(c1ccc([N+](=O)[O-])cc1)c1sc3c(F)cccc3c1O2 (stereo not given)
inactive: HCT-15 colon 102% | HT29 colon 112% | SNB-75 CNS 97% | SNB-19 CNS 102% | U251 CNS 92.4% | PC-3 prostate 91.6% | SK-MEL-5 melanoma 98.4% | UACC-62 melanoma 81% | LOX IMVI melanoma 84.2% | SK-MEL-28 melanoma 106%

COc1cc2ncnc(Nc3ccc(F)c(Cl)c3)c2cc1OCC(=O)N1CCCCC1
inactive: HCT-15 colon 86.1% | HT29 colon 77.1% | SNB-75 CNS 87.7% | SNB-19 CNS 91.8% | U251 CNS 96.9% | PC-3 prostate 84.6% | SK-MEL-5 melanoma 90.4% | UACC-62 melanoma 91.7% | LOX IMVI melanoma 87.4% | SK-MEL-28 melanoma 99.2%

O=C1C(N2CCOCC2)=C(I)C(=O)c2ncccc21
inactive: HCT-15 colon 67.1% | HT29 colon 102% | SNB-75 CNS 66.3% | SNB-19 CNS 73% | U251 CNS 61.9% | PC-3 prostate 79.4% | SK-MEL-5 melanoma 89.4% | UACC-62 melanoma 69.5% | LOX IMVI melanoma 43.4% | SK-MEL-28 melanoma 96.6%

N#C/C(=C\c1ccccc1Cl)c1cc2ccccc2[nH]1
inactive: HCT-15 colon 81.4% | HT29 colon 97.7% | SNB-75 CNS 83% | SNB-19 CNS 93.1% | U251 CNS 85.8% | PC-3 prostate 80.5% | SK-MEL-5 melanoma 85.9% | UACC-62 melanoma 76.5% | LOX IMVI melanoma 92.4% | SK-MEL-28 melanoma 99%

COc1ccc(-c2ccc(-c3ccc(C(=N)N)cn3)s2)cc1Cl
active: HCT-15 colon -72.5% | HT29 colon -52.6% | SNB-75 CNS -98.4% | SNB-19 CNS -73.9% | U251 CNS -62.2% | PC-3 prostate -80.9% | SK-MEL-5 melanoma -48.4% | UACC-62 melanoma -92.3% | LOX IMVI melanoma -84.5% | SK-MEL-28 melanoma -86.6%
